# Screening results (PubChem BioAssay)
# Pf Dd2 growth – qHTS Primary assay for Inhibitors of Plasmodium falciparum Dd2 growth in vitro. P. falciparum Dd2 growth, SYBR Green, 72 h. Potency, µM (highest dose often 28.9 µM), for the others: top-dose activity, negative = inhibition, actives largely listed as inhibitors. 120,000 compounds, 4.3% hits; active = well fitted inhibition curve with a large enough effect;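 note: plate controls were DMSO vehicle for no effect and reference drug for full effect; nearly all actives have a fitted effect of over 65% in size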
#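 Readout: SYBR Green fluorescence, 485 nm excitation, 535 nm emission, after ~16 h lysis at 37C. Before that, Dd2-infected red cells (2.5% hematocrit) grew 72 h with compound, 29 uM top final concentration.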
# * hit, by the source's call; i = inactive; [ ] = remark or other dose. The entries come from a sample that favours hits as a whole. Potency is the fitted concentration of half-maximal effect.
SMILES,Pf Dd2 growth
COc1ccc(C(=O)N2CCC(n3cc(-c4nc(-c5ccccc5)no4)nn3)CC2)cc1,1.26µM*
c1cncc(CN2CCC(Oc3nccnc3N3CCc4ccccc43)C2)c1 (stereo not drawn),3.55µM*
COCCn1ncc(N2CCCC(CC(=O)N(C)Cc3cccnc3)C2)cc1=O (stereo not drawn),20.1%
C[C@@H]1C(=O)O[C@H]2[C@H]1CC[C@@]1(C)Cc3sc(NS(=O)(=O)c4ccc(F)cc4)nc3[C@@H](C)[C@H]21,i
COc1cccc(-n2c(SCC(=O)c3ccc(Cl)cc3)nc3c([nH]c4ccccc43)c2=O)c1,i
COc1cccc(-c2n[nH]c3c2C(c2ccccn2)N(C)C3=O)c1 (stereo not drawn),5.0%
Cc1cccc(CSc2nc3c([nH]c4ccccc43)c(=O)n2C)c1,27.5%
CCc1ccc(NC(=O)CC(c2cc(OC)c(OC)c(OC)c2)N2Cc3ccccc3C2=O)cc1 (stereo not drawn),-19.4%
O=C(Cc1ccc2c(c1)OCCCO2)NC1CCCc2c1[nH]c1ccccc21 (stereo not drawn),-29.8%
CCn1cc(S(=O)(=O)c2ccc(C)cc2C)c(=O)c2cc(F)c(N3CCCC3)cc21,11.2µM*
COc1ccc(C(=O)Nc2nc3n(n2)C(c2ccccc2)C=C(c2ccccc2)N3)cc1 (stereo not drawn),i
COc1ccc(C(=O)N2CCC[C@H]2c2nc(-c3ccc(C)cc3)no2)cn1,i
CC(C)C(=O)N1CCC(NCCOc2ccccc2Cl)CC1,-2.6%
Cn1cc(C(=O)N2CCCCCCn3c(nnc3-c3ccc(F)cc3)CC2)cn1,i
Cn1cccc1C(=O)N[C@@H]1CN(c2ncccn2)C[C@H]1CO,i
Cc1ccc(C)c(CN2CCC(CNC(=O)Nc3ccc(Br)cc3F)CC2)c1,8.91µM*
Cc1cn2nc(C(=O)NCC3CCCO3)cc2c(=O)[nH]1 (stereo not drawn),14.6%
O=c1[nH]c(N2CCOCC2)nc2c1CCN(Cc1ccc(C(F)(F)F)cc1)CC2,1.26µM*
Cc1cnc(C2CC2)n1CCNS(=O)(=O)c1ccccc1F,-17.2%
CCn1nccc1C(=O)N1CC(Oc2ccc(-c3nc(C)no3)cc2)C1,69.5%[5.79 µM]
CN(Cc1ccccc1)C(=O)C[C@@H]1O[C@H](CNC(=O)C2CC2)[C@@H](O)[C@H]1O,18.5%[44.1 µM]
Cc1ccoc1-c1nc2ccncc2[nH]1,-2.6%[44.1 µM]
N#Cc1cccc(CN[C@@H]2CO[C@H](CNC(=O)c3cccs3)[C@H]2O)c1,-24.0%[44.1 µM]
COc1ccc(CNC(=O)N2CCC[C@H]2C(=O)N2CCCCCCNC(=O)CC2)cc1,-20.4%
CCN(Cc1ccccc1)Cc1c(O)ccc2c(=O)c(-c3ccccc3)c(C(F)(F)F)oc12,6.31µM*
SMILES,Pf Dd2 growth
CC(=O)N1CCC2(CC1)N(CC1CC1)C(=O)CS2=O (stereo not drawn),3.0%
O=C(c1cccc(Cl)c1)N1CCC2(CC1)N=C(c1cccc(Br)c1)NO2,16.2%
O=C(c1ccc(=O)[nH]c1)N1C[C@@H](COCC2CC2)[C@H](c2ccccn2)C1,4.9%
O=C(N1CCOCC1)N1CCN(c2ccc(Cl)nn2)C(=O)C1,9.1%
Cc1cccc(Cn2nnc3c(=O)[nH]c(C4CCCN(C(=O)c5ccc(C(C)(C)C)cc5)C4)nc32)c1 (stereo not drawn),1µM*
CC(=O)Nc1ccc(C2(C(=O)NCc3ccc(C)cc3)CCC2)cc1,10.0%
Cc1ccc(NC(=O)c2oc3ccc(S(=O)(=O)N(C)C4CCCCC4)cc3c2C)c(C)c1,i
CC[C@H]1CN(C(=O)c2ccc(F)cc2)CC[C@H]1CC(=O)NCc1ccccc1OC,-6.2%[44.1 µM]
N[C@H]1CO[C@H]2[C@@H]1OC[C@@H]2n1cc(-c2ccccn2)nn1,i
Cc1ccccc1CN1CC[C@H](c2nnc(-c3cncn3C)o2)C1,-0.3%[44.1 µM]
CC(C)c1ccc(Nc2c(-c3ccccc3O)nc3cnccn23)cc1,3.55µM*
COCC(=O)NC[C@@H]1C=C(C)[C@H](Cc2nnc(-c3cncn3C)o2)C[C@H]1C(C)C,i
CC(=O)N1CCC(C2CCN(Cc3ccc(C#N)cc3)C2)CC1 (stereo not drawn),i
CC(C)(Oc1ccc(Cl)cc1)C(=O)Nc1cccc(-c2cn3cccnc3n2)c1,11.2µM*
COc1ccc(CN2C[C@@H](CO)[C@H](c3ccccn3)C2)cc1C,i
CCOCc1nc(C2CCCN(C(=O)COc3ccccc3)C2)no1 (stereo not drawn),18.6%
O=C(NCc1cccnc1)[C@@H]1C[C@@H](O)CN1C1CCN(C(=O)c2n[nH]c3ccccc23)CC1,-13.2%
